# Data as given in PubChem BioAssay AID574 (The Scripps Research Institute Molecular Screening Center, 2007).
# In all, about 65,000 compounds went through this assay and about 450 (0.69%) were called active. The entries come from a sample that favours actives as a whole. Unmarked numbers belong to inactive results.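 How the source made its calls: active means activation above a set limit, the screen-wide mean activation plus 3 SD (cut at about 8.5% in these data); inactive means the rest.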 Where a SMILES comes first, the peptide text is derived from it. The star is where a group is joined. Bz = O=C(c1ccccc1)*
# Target: 5-hydroxytryptamine receptor 1E (Homo sapiens) (UniProt P28566)
# Experiment: 5-HT1E receptor agonists, primary screen, cell-based, HTS (AID 574);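 further: 100% = positive control agonist at 1 µM giving full maximal response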
# Conditions: CHO 5-HT1E Ga15 NFAT-bla reporter, FRET; at 6 µM; stronger effect = higher value; 0% DMSO wells, 100% control agonist wells
# 5-hydroxytryptamine receptor 1E (Homo sapiens), sequence (P28566 whole entry, looked up): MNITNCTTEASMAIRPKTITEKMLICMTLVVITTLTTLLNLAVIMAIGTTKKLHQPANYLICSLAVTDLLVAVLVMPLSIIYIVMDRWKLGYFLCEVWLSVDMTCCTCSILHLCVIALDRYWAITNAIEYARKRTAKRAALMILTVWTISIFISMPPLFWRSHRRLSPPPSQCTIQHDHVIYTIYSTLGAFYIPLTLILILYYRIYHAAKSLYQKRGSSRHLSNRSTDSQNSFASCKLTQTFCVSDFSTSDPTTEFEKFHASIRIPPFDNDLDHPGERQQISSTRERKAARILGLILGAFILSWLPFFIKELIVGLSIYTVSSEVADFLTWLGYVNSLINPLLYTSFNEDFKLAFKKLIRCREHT
row,Compound,activation
1,Cc1cc(C(=O)COC(=O)c2cccs2)c(C)n1-c1c(C)n(C)n(-c2ccccc2)c1=O,-0.2%
2,CCN(Cc1ccccc1)C(=O)CSc1nc(C)cc2c1C(=O)OC2,-0.3%
3,CC(=C1C(=O)c2ccccc2C1=O)N1CCN(c2ccccn2)CC1,0.2%
4,NC(=S)c1ccc(C(N)=S)o1,0%
5,CCn1c(=N)c(S(=O)(=O)c2ccc(F)cc2)cc2c(=O)n3ccccc3nc21,4.4%
6,CCNc1nc(NCC)nc(N(C)n2cnnc2)n1,1.1%
7,CN(C)CCCn1c(N)c(C#N)c2nc(C#N)c(C#N)nc21,3.5%
8,Cc1ccc2nc(-c3ccc(SCC(=O)Nc4cc(C)on4)nc3)[nH]c2c1,-0.4%
9,CCCCn1nnnc1NCc1cc(OC)c(OC)c(OC)c1,-0.7%
10,CN(C)CCNC(CC(=O)Nc1ccc(Cl)c(Cl)c1)C(=O)O (configuration not stated),0.3%
11,Cn1nc(-c2ccc(N3CCOCC3)c(NC(=O)c3ccccc3)c2)c2ccccc2c1=O,-1%
12,Cc1cnc(C(=O)OCC(=O)Nc2ccc(Cl)cc2Cl)cn1,0.2%
13,CCCC1C(c2ccccc2)C(C#N)(C#N)C2(C#N)CC1(N)NC2=O (configuration not stated),0.5%
14,Clc1ccc(C=NC23CN4CN(CN(C4)C2)C3)cc1,-0.1%
15,Cc1oc(-c2cccc(Cl)c2)[n+]([O-])c1C,0.2%
16,N#Cc1c(/N=C/N2CCCC2)oc(-c2ccccc2)c1-c1ccccc1,0.2%
17,CCCc1nnc(NC(=O)c2cc(OC)cc(OC)c2)s1,0.7%
18,CC(C)OCCCNC(=O)CNC(=O)c1cccs1,1.3%
19,Cc1nc2c(-c3ccccc3)c(C)[nH]n2c(=O)c1Cl,-0.7%

row,Compound,activation
1,O=C(NC(Cc1ccccc1)C(=O)N1CCCC1C(=O)O)c1ccccc1 (stereo not drawn) (Bz-Phe-Pro-OH; configuration not given here),-0.4%
2,O=C(CC(NCCN1CCOCC1)C(=O)O)Nc1cccc(Cl)c1 (configuration not stated),-1.2%
3,CCS(=O)(=O)N1CCN(C(=O)c2cccs2)CC1,0.5%
4,CCCCOc1ccccc1/C=c1/sc2nc(-c3oc4ccccc4c3C)nn2c1=O,0.1%
5,CC(C)=C(NC(=O)c1ccco1)C(=O)NCCc1nc2ccccc2[nH]1,1.5%
6,CC1CCCC(N2CCN(C(=O)c3ccc(F)cc3)CC2)C1 (configuration not stated),-0.1%
7,CCOC(=O)N1CCC(NC(=O)c2ccc3nc(N4CCOCC4)sc3c2)CC1,-0.6%
8,O=C(CCS(=O)(=O)Cc1ccccc1F)NCCCN1CCCCC1,-1.2%
9,Cc1nc2ccccc2c2oc(C(=O)NCCCN3CCC(C)CC3)cc12,-0.7%
10,CCOC(=O)c1cc2c(n(-c3ccc(C)cc3)c1=O)CCCC2=O,0.8%
11,Cc1ccccc1NC(=O)c1cnn(-c2ccccc2)c1NC(=O)c1ccco1,0.5%
12,O=C(Nc1ccccc1)N(Cc1cccnc1)Cc1ccco1,10.7% (active)
13,CCCOc1ccccc1C(=O)NCCCC(=O)O,0%
14,O=C1NC(c2ccncc2)Nc2sc3c(c21)CCCC3 (configuration not stated),0.1%
15,O=C(Nc1c(-c2ccccc2)nc2c(Br)cc(Br)cn12)c1ccco1,-0.3%
16,CCOc1ccc(C(CC(=O)O)NC(=O)COc2ccccc2)cc1 (configuration not stated),-1.3%
17,COc1ccc(S(=O)(=O)Nc2ccc(S(=O)(=O)N3CCCCC3)cc2)cc1OC,0.4%
18,COc1ccc(CC(=O)n2nc(-c3cccnc3)nc2N)cc1,0.2%
19,Cc1ccc(-n2nc3c(c2NC(=O)c2ccc4c(c2)OCO4)CSC3)c(C)c1,-0.1%

row,Compound,activation
1,O=C(O)CC(Cn1cnnn1)c1ccccc1 (configuration not stated),1.2%
2,O=C(NC1(C(F)(F)F)N=C2SCCN2C1=O)c1ccco1 (configuration not stated),-0.1%
3,Cn1c(C(=O)NCCCN2CCN(c3cccc(Cl)c3)CC2)cc2c(=O)n(C)c3ccccc3c21,14.6% (active)
4,O=C(CC(Cc1ccccc1)C(=O)O)NCCc1ccc2c(c1)OCO2 (configuration not stated),10.3% (active)
5,CCCCN(C)C(=O)c1ccc2c(c1)N(CC)C(=O)c1ccccc1S2(=O)=O,-1.1%
6,CCOCC(=O)NCc1ccc2c(c1)cc(C)n2C,0.7%
7,Cn1nnnc1SCc1cc(=O)[nH]c2ccccc12,-0.5%
8,N#Cc1nc(Cc2ccccc2)oc1NCCc1ccccc1,-0.8%
9,Cc1ccc(C(C(=O)NCc2ccco2)N(CC2CCCO2)C(=O)Cn2nnc3ccccc32)cc1 (configuration not stated),0.3%
10,C=CCn1c(N)c(C(=O)OCC(C)C)c2nc3ccccc3nc21,0.4%
11,O=C(Cn1cc2c(n1)CCCCC2)NCCN1CCOCC1,9.7% (active)
12,O=C(OCc1nnc(-c2ccccc2)o1)c1ccc2c(c1)C(=O)N(CCc1ccccc1)C2=O,0.4%
13,Cc1c2cnn(-c3ccccc3)c(=O)c2c(C)n1CCCC(=O)N1CCN(C)CC1,1%
14,FC(F)(F)c1cc(-c2cccs2)nc(NCc2ccco2)n1,-1.9%
15,Cc1nc2ccc(NC(=O)N3CCC(c4ccccc4)C3)cc2nc1C (configuration not stated),-0.6%
16,O=C(Nc1c(Cl)cccc1Cl)C1CCC1,0.5%
17,O=C(CCn1c(=O)[nH]c2ccccc2c1=O)NCCCN1CCN(c2cccc(Cl)c2)CC1,11.7% (active)
18,CCOC(=O)Cn1c2c(c(-c3ccccc3OC)cc1=O)CCCC2,-0.4%
19,CCC(=O)Nc1ccccc1N1CCN(S(C)(=O)=O)CC1,-0.7%
